Active and inactive are the calls of the source.

For 16 compounds, composite z-score and z-score results are on record in PubChem BioAssay.

A short description of test [1]: binders of probe aFSTL3 on microarray, primary screen, stem cell growth factor project, biochemical, small-molecule microarray, fluorescence 635/667 (AID 1064).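 Further: measures binding of the biotinylated anti-FSTL3 antibody to printed compounds.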 Conditions: higher = more signal.
Test [2] can be described thus: binders from COS7 lysate, DM2A8 probe, primary screen, torsin A project, cell lysate, small-molecule microarray, fluorescence 635/667 (AID 1065). Conditions: higher = more signal, COS7 lysate expressing mutant human TOR1A.
The nature of test [3]: binders of probe aFGF2 on microarray, primary screen, stem cell growth factor project, biochemical, small-molecule microarray, fluorescence 635/667 (AID 1067).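 Further: measures binding of biotinylated aFGF2 protein to printed compounds on slides; z-score merges feature fluorescence and signal-to-noise across triplicate slides.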 Conditions: higher = more signal.
Test [4] is described as follows: binders of probe aFGF10 on microarray, primary screen, stem cell growth factor project, biochemical, small-molecule microarray, fluorescence 635/667 (AID 1071).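 Further: score merges 667 nm spot intensity and signal to noise from triplicate slides.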 Conditions: higher = more signal.
In test [5] the target is Neurogenic locus notch homolog protein 2 (Homo sapiens) (UniProt Q04721). The experiment in a line: Notch2 binders on small-molecule microarrays, primary screen, biochemical, small-molecule microarray, 635 nm fluorescence, stem cell growth factors (AID 1073). Conditions: Notch2 binding, higher = more signal.
Sequence of Neurogenic locus notch homolog protein 2 (Homo sapiens) (Q04721 whole entry, looked up, canonical isoform): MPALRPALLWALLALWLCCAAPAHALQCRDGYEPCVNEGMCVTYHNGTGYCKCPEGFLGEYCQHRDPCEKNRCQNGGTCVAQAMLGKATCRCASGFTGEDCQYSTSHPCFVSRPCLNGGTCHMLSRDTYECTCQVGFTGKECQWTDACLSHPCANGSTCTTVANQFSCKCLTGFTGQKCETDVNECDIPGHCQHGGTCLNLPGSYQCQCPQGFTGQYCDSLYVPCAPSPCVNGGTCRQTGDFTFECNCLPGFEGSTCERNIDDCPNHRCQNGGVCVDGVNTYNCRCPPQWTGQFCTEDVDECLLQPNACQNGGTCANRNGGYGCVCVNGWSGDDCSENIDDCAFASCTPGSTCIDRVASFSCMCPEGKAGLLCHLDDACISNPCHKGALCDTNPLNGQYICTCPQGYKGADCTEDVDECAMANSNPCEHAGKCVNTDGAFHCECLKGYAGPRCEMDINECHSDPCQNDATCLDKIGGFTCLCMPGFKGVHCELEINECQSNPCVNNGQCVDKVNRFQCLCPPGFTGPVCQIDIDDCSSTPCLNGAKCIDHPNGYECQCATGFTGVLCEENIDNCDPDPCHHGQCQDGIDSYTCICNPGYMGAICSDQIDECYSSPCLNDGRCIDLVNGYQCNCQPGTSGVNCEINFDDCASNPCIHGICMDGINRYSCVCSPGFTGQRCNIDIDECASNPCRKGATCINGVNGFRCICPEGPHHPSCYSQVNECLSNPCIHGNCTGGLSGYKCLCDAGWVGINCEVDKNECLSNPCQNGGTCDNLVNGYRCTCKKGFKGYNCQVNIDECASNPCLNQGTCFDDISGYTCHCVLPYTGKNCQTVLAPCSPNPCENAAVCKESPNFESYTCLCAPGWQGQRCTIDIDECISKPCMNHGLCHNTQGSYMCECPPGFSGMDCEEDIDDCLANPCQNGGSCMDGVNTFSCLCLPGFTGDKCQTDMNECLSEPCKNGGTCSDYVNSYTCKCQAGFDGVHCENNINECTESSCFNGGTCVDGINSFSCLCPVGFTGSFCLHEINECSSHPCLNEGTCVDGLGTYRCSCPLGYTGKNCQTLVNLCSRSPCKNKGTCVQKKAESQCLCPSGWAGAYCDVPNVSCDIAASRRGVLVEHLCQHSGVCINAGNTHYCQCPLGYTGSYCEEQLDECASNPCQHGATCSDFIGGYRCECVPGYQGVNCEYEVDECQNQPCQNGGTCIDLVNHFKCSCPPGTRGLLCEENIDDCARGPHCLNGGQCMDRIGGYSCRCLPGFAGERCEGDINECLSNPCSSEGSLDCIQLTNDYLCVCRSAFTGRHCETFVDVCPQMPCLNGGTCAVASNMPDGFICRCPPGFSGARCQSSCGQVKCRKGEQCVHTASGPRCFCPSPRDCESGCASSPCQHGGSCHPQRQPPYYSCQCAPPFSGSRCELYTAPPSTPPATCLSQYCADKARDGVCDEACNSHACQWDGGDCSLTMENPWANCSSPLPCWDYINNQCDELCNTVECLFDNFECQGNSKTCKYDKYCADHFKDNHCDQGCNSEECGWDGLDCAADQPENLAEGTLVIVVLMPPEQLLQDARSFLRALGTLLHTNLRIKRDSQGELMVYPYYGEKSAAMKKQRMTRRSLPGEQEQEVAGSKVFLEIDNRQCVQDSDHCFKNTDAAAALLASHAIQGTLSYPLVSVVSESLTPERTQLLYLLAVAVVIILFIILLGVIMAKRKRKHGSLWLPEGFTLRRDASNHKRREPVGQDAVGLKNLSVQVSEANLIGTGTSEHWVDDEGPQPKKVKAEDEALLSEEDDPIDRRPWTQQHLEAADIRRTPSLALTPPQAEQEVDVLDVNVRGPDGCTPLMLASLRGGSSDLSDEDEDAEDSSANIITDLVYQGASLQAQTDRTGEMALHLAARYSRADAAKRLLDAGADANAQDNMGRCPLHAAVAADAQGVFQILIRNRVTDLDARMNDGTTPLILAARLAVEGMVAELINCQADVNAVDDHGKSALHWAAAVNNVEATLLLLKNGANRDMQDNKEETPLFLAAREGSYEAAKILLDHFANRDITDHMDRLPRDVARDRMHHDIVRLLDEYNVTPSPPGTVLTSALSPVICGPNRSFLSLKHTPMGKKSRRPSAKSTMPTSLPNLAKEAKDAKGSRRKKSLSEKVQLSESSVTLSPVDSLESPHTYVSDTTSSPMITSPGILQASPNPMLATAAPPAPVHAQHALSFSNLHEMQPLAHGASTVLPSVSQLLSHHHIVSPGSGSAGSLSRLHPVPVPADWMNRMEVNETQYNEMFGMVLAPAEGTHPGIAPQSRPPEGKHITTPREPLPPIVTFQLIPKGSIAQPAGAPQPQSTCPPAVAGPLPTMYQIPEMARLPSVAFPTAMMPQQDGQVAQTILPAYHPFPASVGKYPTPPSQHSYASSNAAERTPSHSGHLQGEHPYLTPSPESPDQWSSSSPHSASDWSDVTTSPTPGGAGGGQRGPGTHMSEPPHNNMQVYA
Test [6] deals with Pro-neuregulin-1, membrane-bound isoform (Homo sapiens) (UniProt Q02297). Description: NRG1 binders on small-molecule microarrays, primary screen, psychiatric disease protein project, biochemical, small-molecule microarray, fluorescence 635/667 (AID 1075).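 Further: score combines 667 nm spot fluorescence with signal to noise.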 Conditions: NRG1 binding, 635 nm fluorescence, higher = more signal.
Sequence of Pro-neuregulin-1, membrane-bound isoform (Homo sapiens) (Q02297 whole entry, looked up, the tested form may be a part, canonical isoform): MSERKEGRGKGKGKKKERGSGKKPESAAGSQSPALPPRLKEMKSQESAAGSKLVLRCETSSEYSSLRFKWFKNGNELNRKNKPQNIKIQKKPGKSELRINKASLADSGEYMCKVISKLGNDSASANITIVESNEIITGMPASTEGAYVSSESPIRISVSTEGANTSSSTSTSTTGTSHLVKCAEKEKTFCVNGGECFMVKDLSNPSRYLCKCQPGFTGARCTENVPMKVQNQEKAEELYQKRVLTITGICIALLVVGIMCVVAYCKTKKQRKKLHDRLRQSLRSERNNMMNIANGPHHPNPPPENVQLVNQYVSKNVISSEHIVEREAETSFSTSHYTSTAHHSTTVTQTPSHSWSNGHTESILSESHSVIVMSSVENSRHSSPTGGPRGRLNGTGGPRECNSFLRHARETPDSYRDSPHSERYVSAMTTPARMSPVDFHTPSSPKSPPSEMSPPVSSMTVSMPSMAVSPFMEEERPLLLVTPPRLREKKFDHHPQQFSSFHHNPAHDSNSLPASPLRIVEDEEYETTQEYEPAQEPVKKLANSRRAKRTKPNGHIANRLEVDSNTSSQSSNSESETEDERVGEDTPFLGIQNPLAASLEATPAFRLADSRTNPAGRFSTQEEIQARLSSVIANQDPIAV
In test [7] the test system is Neuregulin-1 EGF-like domain. The experiment in a line: binders of neuregulin-1 EGF-like domain, primary screen, biochemical, small-molecule microarray, 635 nm fluorescence (AID 1081).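 Further: binding of the protein to compounds printed on small-molecule microarray slides.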 Conditions: small-molecule microarray binding, higher = more signal.
Test [8] in a line: FRG1 promoter luciferase signal modulators, primary screen, FRG1 inhibition for FSHD, cell-based, C2C12 myotubes, firefly/Renilla luciferase, luminescence (AID 1084). Conditions: higher = more signal, called active from +8 up or from −8 down.
A short description of test [9]: binders of probe aFST on microarray, primary screen, stem cell growth factor project, biochemical, small-molecule microarray, fluorescence 635/667 (AID 1086).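 Further: score merges 667 nm fluorescence with signal-to-noise of each printed compound spot.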 Conditions: higher = more signal.
A short description of test [10]: binders of probe aHhip on microarray, primary screen, stem cell growth factor project, biochemical, small-molecule microarray, fluorescence 635/667 (AID 1087).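 Further: score merges spot fluorescence at 667nm with spot signal to noise ratio.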 Conditions: higher = more signal.

`C=C(C(=O)CC[C@H](OC(=O)c1ccccc1-c1ccccc1C(=O)O)c1ccccc1OCCO)C(C)C`: the composite z-score in test [1] is -0.148; in test [2], 0.724; in test [3] it was -0.163; in [4], 0.782; in [5], 0.393; in test [6] it was 0.61. Further, the composite z-score was 1.18 in [7], 0.117 in [9] and -0.0994 in test [10]. Also, in [8], the z-score was -1.38 (inactive).
In the case of `CC(=O)NCCCC[C@@H]1NC(=O)[C@H]2C[C@@H](C(=O)NCCCCCNC(=O)CS)[C@@H](c3cccc(OCCO)c3)N2C1=O`, the composite z-score in [1] was -0.0107; in test [2], 0.487; in test [3] it was -0.133; in test [4], -0.379; in test [5], -0.544; in test [6], -0.352. Further, the composite z-score was 1.03 in test [7], -0.203 in test [9] and -0.0074 in [10]. For the same compound, the z-score in [8] was 0.824 (inactive).
With `COc1ccc(C(O)C2C=CC3C(=O)N(c4ccccc4)C(=O)C3N2Nc2ccccc2)cc1` (stereo not given), the composite z-score in [1] was -0.0234; in [2], 0.316; in test [3], 0.142; in [4] it was 0.979; in [5] it was 1.66; in test [6] it was 1.93. For the same compound, the composite z-score in test [7] is 1.31; in [9] it was 0.531; in test [10], 0.289. Moreover, the z-score in test [8] was -1.07 (inactive).
For the compound `[N-]=[N+]=Nc1ccccc1C[C@]1(C(=O)NCc2ccccc2)COC(c2ccc(OCCCO)cc2)=N1`, the composite z-score amounted to 0.191 in test [1]; 0.666 in [2]; 0.113 in test [3]; 1.27 in test [4]; 0.777 in [5]; 1.24 in test [6]. The composite z-score in test [7] was 1.21; in test [9] it was 0.892; in [10], -0.207. Further, the z-score in test [8] is -1.36 (inactive).
On to `COC(=O)C(CC#Cc1ccc2c(c1)[C@]1(C(=O)N2)[C@H](C(=O)Nc2nc3ccccc3s2)[C@H]2C(=O)O[C@H](c3ccccc3)[C@H](c3ccccc3)N2[C@@H]1c1ccc(OCCO)cc1)C(=O)OC`, for which the composite z-score in test [1] is 0.156; in test [2] it was 0.444; in test [3], -0.0036; in test [4] it was 1.05; in [5], 1.4; in [6] it was 1.87. Besides, the values for the composite z-score in test [7], in [9] and in test [10] were 1.24, 0.846 and -0.137, respectively. For the same compound, in [8], the z-score was 1.9 (inactive).
For the compound `CC(C)c1ccc(NN2C(C(O)Cc3ccccc3)C=CC3C(=O)N(c4ccccc4)C(=O)C32)cc1` (stereo not given), the composite z-score in [1] was 0.0399; in [2], -0.0235; in [3], 0.0116; in [4], 0.408; in test [5], 1.5; in test [6] it was 1.76. The composite z-score in test [7] was 0.593; in test [9], 1.36; in test [10] it was -0.0645. For the same compound, in [8], the z-score is 0.0899 (inactive).
As to `CC1(C)C(=O)C(c2ccccc2)=C2CN3C(=O)N(CCc4ccccc4)C(=O)C3(Cc3ccc(F)cc3)C=C21` (stereo not given), the composite z-score in test [1] was 0.817; in test [2] it was -0.339; in test [3], 0.248; in [4], 0.173; in [5], 1.47; in test [6] it was 0.536. The composite z-score was determined as 0.631 in [7], 1.58 in [9] and 0.0818 in [10]. Further, the z-score in test [8] is 0.927 (inactive).
For `C=CCC(OC(C)=O)[C@@H]1[C@@H](N(Cc2cccc3ccccc23)C(=O)c2ccc(-c3ccccc3)cc2)c2cc(OCCCO)ccc2N1C(=O)c1ccc(-c2ccccc2)cc1` (stereo not given in full), the composite z-score was -0.0061 in test [1]; 0.356 in test [2]; -0.06 in [3]; 0.0099 in [4]; 0.369 in test [5]; 0.0975 in [6]. The composite z-score in test [7] was -0.453; in test [9], 0.392; in test [10], 0.0274. Also, in [8], the z-score is -0.774 (inactive).
In the case of `COC(=O)C1N=C(c2ccc(OCCCO)cc2)N(c2ccccc2)O1` (stereo not given), the composite z-score in test [1] is 0.397; in test [2], 0.148; in [3] it was -0.0189; in test [4] it was 1.17; in test [5], 1.54; in test [6], 1.1. The figures for the composite z-score in [7], in test [9] and in test [10] were 0.913, 0.897 and -0.317, respectively. The z-score in test [8] was 2.35 (inactive).
Regarding `O=C1C2C=CC(C(O)c3ccc4c(c3)OCO4)N(Nc3ccccc3)C2C(=O)N1c1ccccc1` (stereo not given), the composite z-score in [1] was 0.154; in test [2], -0.186; in test [3], 0.0917; in test [4] it was 0.847; in test [5], 1.55; in [6], 1.46. In addition, the values for the composite z-score in test [7], in test [9] and in test [10] were 1.09, 1.38 and -0.204, respectively. In [8], the z-score was -0.545 (inactive).
Consider `COC(=O)C1=CC(CCCO)=CC(C)N(Cc2cccc(OC(F)(F)F)c2)C=C1C(=O)OC` (stereo not given), for which the composite z-score in test [1] was -0.385; in test [2] it was -0.383; in test [3] it was -0.0667; in test [4] it was 0.157; in [5], 0.412; in test [6], 2.05. Besides, the composite z-score in test [7] is 1.21; in test [9] it was 0.577; in test [10], -0.0994. In addition, the z-score in test [8] is -0.181 (inactive).
`COCCOC(=O)N1C(=O)[C@@]2(c3cc(C#CC4(O)CCCCCC4)ccc31)[C@H](c1ccc(OCCO)cc1)N1[C@H](c3ccccc3)[C@H](c3ccccc3)OC(=O)[C@H]1[C@@H]2C(=O)Nc1nc2ccccc2s1`: the composite z-score in test [1] is 0.676; in test [2], 0.54; in [3] it was -0.0234; in [4], 0.874; in [5], 1.32; in [6] it was 0.526. Moreover, the composite z-score in test [7] was 1.04; in test [9] it was 1.08; in test [10] it was 0.245. The z-score in test [8] is 3.79 (inactive).
Consider `CCOC(=O)C1=CC[C@@H](c2ccccc2)N(S(=O)(=O)c2ccc(C)cc2)[C@H]1c1cccc(OC)c1`, for which the composite z-score in test [1] is 0.154; in test [2] it was -0.133; in test [3], 0.0182; in test [4], 0.31; in test [5], 1.34; in test [6], 1.28. In addition, the composite z-score was 0.746 in [7], 0.648 in test [9] and -0.0203 in [10]. In addition, in [8], the z-score was -2.57 (inactive).
With `C[C@]1(C(=O)O)c2ccccc2C(=O)N(Cc2ccc(OC(F)(F)F)cc2)[C@H]1c1ccc(CO)cc1`, the composite z-score in test [1] was 0.592; in test [2], -0.139; in test [3], -0.0442; in test [4], -0.106; in test [5] it was -0.0052; in test [6], 0.787. Further, the composite z-score in test [7] was 0.509; in test [9], 0.302; in test [10], -0.226. Besides, the z-score in test [8] was -1.27 (inactive).
For `C=C(COC)C(=O)CC[C@@H](OC(=O)c1cccnc1)c1ccccc1OCCO`, the composite z-score in [1] is 0.403; in [2] it was 1.66; in test [3], -0.122; in test [4], 0.276; in [5], -0.427; in test [6], 0.754. The composite z-score amounted to 0.655 in test [7], 0.327 in test [9] and 0.0176 in test [10]. For the same compound, the z-score in [8] is 0.0248 (inactive).
In the case of `CCOC(=O)C[C@H]1[C@H](OC(=O)c2ccc(C(=O)c3ccccc3)cc2)[C@@H](NC(=O)CC(C)C)c2cc(OCCCO)ccc2N1C(=O)Cc1ccc(OC)cc1`, the composite z-score in [1] is 0.134; in test [2] it was 0.819; in [3], -0.105; in test [4], 0.209; in test [5] it was 0.342; in [6] it was 0.517. Besides, the composite z-score was 0.2 in [7], 0.51 in test [9] and -0.0074 in [10]. Moreover, the z-score in test [8] was -1.69 (inactive).
